This passage reports outcome and AC50 results from PubChem BioAssay (EPA / NIEHS).

Experiment [1] can be described thus: CCTE_Harrill_HTTr_Viability_MCF7: CCTE's 6-hour Cell Viability Assessment for the High-Throughput Transcriptomics (HTTr) Platform, in MCF-7 cells cultured in DMEM + 10% fetal bovine serum, Harrill Lab (AID 2284010). Summed up: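 Eight-point concentration series, six-hour exposure. Propidium iodide exclusion imaged to assess membrane integrity as a cytotoxicity readout; bidirectional fitting was done with DMSO as negative control and activity baseline.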

Experiment [2] in a line: CCTE_Harrill_HTTr_CellCount_MCF7: CCTE's Cell Proliferation Assessment for the High-Throughput Transcriptomics (HTTr) Platform, Harrill Lab (AID 2284012; active = hit-call score of the fitted dose curve at least 0.9, where 1 is the maximum;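 also: intended direction is loss of nuclei count meaning fewer cells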). Summed up: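 For this full-screen endpoint, MCF-7 cultures received eight compound dilutions for six hours. Well nuclei counts from Hoechst imaging were analyzed relative to DMSO.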
Experiment [3] is described as follows: CCTE_Harrill_HTTr_Apoptosis_MCF7: CCTE's 6-hour Apoptosis Assessment for the High-Throughput Transcriptomics (HTTr) Platform, in MCF-7 cells cultured in DMEM + 10% fetal bovine serum, Harrill Lab (AID 2284011). Summed up: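 MCF-7 cells in DMEM + 10% FBS exposed 6 h to chemicals over an eight-point dilution series. Caspase-3/7 activation imaged by high-content CellEvent Green staining; fitted bidirectionally versus DMSO.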

Experiment [4] is described as follows: CCTE_Shafer_MEA_acute_spike_number: CCTE's Neural Acute Assay for Total Number of Spikes, Shafer Lab (AID 2284008). Summed up:
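Rat primary cortical neurons on 48-well MEA plates, DIV 13 or 15, at 37 C. 40 min baseline then 40 min with compound (0.03-40 uM); spikes detected at 8x rms noise, expressed as percent change from baseline.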

Experiment [5] is described as follows: CCTE_Shafer_MEA_acute_firing_rate_mean: CCTE's Neural Acute Assay for Mean Firing Rate, Shafer Lab (AID 2284009).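 Also: analyzed for loss of signal so actives lower firing rate relative to DMSO.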 The method, boiled down: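 Spontaneous spiking of primary rat cortical networks, DIV 13/15, 37 C. Compound 0.03-40 uM, n ≥3 wells; 40 min baseline vs 40 min treated. Endpoint fitted in loss-of-signal direction against DMSO.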
Experiment [6] can be described thus: CCTE_Shafer_MEA_acute_burst_number: CCTE's Neural Acute Assay for Single-Electrode Bursts, Shafer Lab (AID 2284013). Summed up: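 Burst totals were derived with adaptive spike detection (8x rms threshold) on filtered signals from rat cortical cultures; change relative to pre-treatment baseline after 40-min compound exposure (0.03-40 uM) was fitted in the negative direction against DMSO.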

Experiment [7] in a line: CCTE_Shafer_MEA_acute_burst_duration_mean: CCTE's Neural Acute Assay for Mean Burst Duration, Shafer Lab (AID 2284014).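 Also: hits are decreases in mean burst duration relative to DMSO controls.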 Summed up:
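Acute exposure of mature rat cortical networks (DIV 13 or 15) grown on microelectrode arrays to 0.03-40 uM compound. Mean burst duration compared with the 40-min pre-dose baseline over a 40-min post-dose recording at 37 C.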

Experiment [8] is described as follows: CCTE_Shafer_MEA_acute_per_burst_spike_number_mean: CCTE's Neural Acute Assay for Average Number of Spikes Per Burst, Shafer Lab (AID 2284015).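 Also: hits are decreases in mean spikes per burst versus baseline.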 Summed up: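 Percent change in mean spikes per single-electrode burst is compared between a 40 min baseline and a 40 min recording with compound (0.03-40 uM). Cultures were rat cortical neurons on MEA plates at DIV 13 or 15, recorded at 37 C, with DMSO as the negative control.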

A short description of experiment [9]: CCTE_Shafer_MEA_acute_interburst_interval_mean: CCTE's Neural Acute Assay for Mean Interburst Interval, Shafer Lab (AID 2284016).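 Also: percent change of mean interburst interval versus each well's own pre-dose baseline; curves fitted for decrease in interburst interval relative to DMSO.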 The method, boiled down:
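Percent change in mean single-electrode interburst interval was calculated per well from 40 min recordings before and after compound (0.03-40 uM). Recordings were made at 37 C on rat cortical cultures at DIV 13 or 15, with spikes detected at 8x rms threshold.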

A short description of experiment [10]: CCTE_Shafer_MEA_acute_burst_percentage_mean: CCTE's Neural Acute Assay for Percentage of Spikes in a Burst, Shafer Lab (AID 2284017). Summed up:
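Well-level mean burst percentage from a 40-min recording after compound (0.03-40 uM) expressed as percent change from a 40-min baseline at 37C. Cultures: primary rat cortical neurons on MEA, dosed on DIV 13 or 15; fitted downward relative to DMSO.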

The nature of experiment [11]: CCTE_Shafer_MEA_acute_per_network_burst_spike_number_std: CCTE's Neural Acute Assay for Standard Deviation of Number of Spikes in a Network Burst, Shafer Lab (AID 2284020).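 Also: fitted for decrease in spike-number SD versus DMSO so actives lower it.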 The method, boiled down:
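Acute MEA exposure, rat cortical neurons, 0.03-40 uM. Per-well % change versus own baseline; DMSO as negative control.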

The nature of experiment [12]: CCTE_Shafer_MEA_acute_per_network_burst_electrodes_number_mean: CCTE's Neural Acute Assay for Mean Number of Electrodes in a Network Burst, Shafer Lab (AID 2284021).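 Also: curves fitted for decreases only so hits reduce electrodes per burst.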 The method, boiled down: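 Rat primary cortical neurons on 48-well MEAs, DIV 13 or 15, were treated at 0.03-40 uM. Spikes were detected at 8x rms noise and recorded at 37 C. The mean electrodes per network burst in a 40 min exposure recording was expressed as percent change from a 40 min baseline.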

The nature of experiment [13]: CCTE_Shafer_MEA_acute_network_burst_percentage: CCTE's Neural Acute Assay for Percentage of Network Bursts, Shafer Lab (AID 2284022).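 Also: curves fitted for loss so actives lower network burst percentage.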 The method, boiled down:
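Rat primary cortical neuron networks on 48-well MEA plates, DIV 13 or 15, treated acutely with compound (0.03-40 uM, at least three wells). Percent of spikes within network bursts compared between 40-min recordings before and during exposure at 37 C, expressed as percent change.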

Experiment [14] can be described thus: CCTE_Shafer_MEA_acute_cross_correlation_HWHM: CCTE's Neural Acute Assay for Cross Correlation at Half Width at Half Maximum, Shafer Lab (AID 2284026).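 Also: hits are a decrease in cross-correlogram half width relative to DMSO.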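 As to outcome: spontaneous network firing of rat primary cortical neurons on multiwell microelectrode arrays.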 The method, boiled down: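 Rat primary cortical neurons on 48-well MEA plates; 40-min baseline and 40-min post-exposure recordings at 37 C on DIV 13 or 15, compounds 0.03-40 uM. Spikes detected at 8x rms noise; percent change in cross-correlogram HWHM per well vs baseline.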

Experiment [15] in a line: CCTE_Shafer_MEA_dev_firing_rate_mean: CCTE's Neural Network Formation Assay for Mean Firing Rate, Shafer Lab (AID 2284031). The method, boiled down:
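Extracellular spike frequency, AUC over DIV 5–12 recordings, in rat cortical neuron MEA cultures dosed from plating; loss direction vs DMSO.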

Experiment [16] can be described thus: CCTE_Shafer_MEA_dev_per_burst_spike_percent: CCTE's Neural Network Formation Assay for Percent of Spikes in a Burst, Shafer Lab (AID 2284032). The method, boiled down: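 Value is trapezoidal AUC over recordings on days 5, 7, 9 and 12 of the well-mean fraction of spikes falling in single-electrode bursts; rat cortical cultures exposed continuously from plating, treatment renewed DIV 5 and 9, fitted downward against DMSO.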

A short description of experiment [17]: CCTE_Shafer_MEA_dev_active_electrodes_number: CCTE's Neural Network Formation Assay for Number of Active Electrodes, Shafer Lab (AID 2284040; active = hit-call score of the fitted dose curve at least 0.9, where 1 is the maximum). The method, boiled down: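 Developing rat cortical networks on MEAs, exposed DIV 0–12. Value is the AUC of active-electrode counts (≥5 spikes/min) from days 5, 7, 9, 12, relative to DMSO.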
Experiment [18] in a line: CCTE_Shafer_MEA_dev_burst_rate: CCTE's Neural Network Formation Assay for Burst Rate, Shafer Lab (AID 2284042). Summed up: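 Exposure ran continuously over 12 days of network development in rat cortical cultures, with compound refreshed during full media changes on DIV 5 and 9. Single-electrode bursts per recording time, well-mean over active electrodes, trapezoidal AUC across days 5–12, fitted downward relative to DMSO.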

Experiment [19] can be described thus: CCTE_Shafer_MEA_dev_per_burst_interspike_interval: CCTE's Neural Network Formation Assay for Burst Interspike Interval, Shafer Lab (AID 2284044). The method, boiled down: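 Primary rat cortical neurons on 48-well MEA plates, exposed from day 0 through day 12, treatment renewed at DIV 5 and 9. Within-burst interspike interval recorded days 5, 7, 9, 12, well-averaged, summarised as AUC; negative fit versus DMSO.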

Experiment [20] in a line: CCTE_Shafer_MEA_dev_burst_duration_mean: CCTE's Neural Network Formation Assay for Mean Burst Duration, Shafer Lab (AID 2284045). The method, boiled down:
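Network-formation assay in primary rat cortical neurons; treatment spans twelve days of development. Mean burst duration per well is integrated by trapezoidal AUC and fitted in the loss-of-signal direction against DMSO baseline.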

A short description of experiment [21]: CCTE_Shafer_MEA_dev_interburst_interval_mean: CCTE's Neural Network Formation Assay for Mean Interburst Interval, Shafer Lab (AID 2284046).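 Also: well-mean interburst interval of bursting electrodes as AUC over four recording days; curve fitted for decrease in interburst interval relative to DMSO.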 Summed up:
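Primary rat cortical neurons on PEI-coated 48-well MEA plates (laminin added with cells at plating) (16 electrodes/well), exposed from plating day 0 with renewal at DIV 5 and 9. Mean inter-burst interval averaged over bursting electrodes, AUC across days 5, 7, 9, 12; DMSO baseline.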

The nature of experiment [22]: CCTE_Shafer_MEA_dev_inter_network_spike_interval_mean: CCTE's Neural Network Formation Assay for Mean Inter-network Spike Interval, Shafer Lab (AID 2284047). The method, boiled down: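 Mean time between consecutive network-spike peaks, recorded extracellularly (adaptive spike detection) on DIV 5, 7, 9 and 12, summarized as trapezoidal AUC. Rat cortical cultures on MEAs dosed continuously days 0–12, re-dosed at feeds; loss-of-signal fit relative to DMSO.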

Experiment [23] is described as follows: CCTE_Shafer_MEA_dev_network_spike_number: CCTE's Neural Network Formation Assay for Number of Network Spikes, Shafer Lab (AID 2284048).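 Also: synchronized bursts across electrodes counted on days 5 7 9 12 and integrated as AUC.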 The method, boiled down:
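Extracellular recordings from 16-electrode wells track network formation in rat cortical cultures under continuous treatment from plating. The endpoint is network spike number, expressed as AUC across DIV 5–12 relative to DMSO vehicle.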

The nature of experiment [24]: CCTE_Shafer_MEA_dev_spike_duration_mean: CCTE's Neural Network Formation Assay for Mean Spike Duration, Shafer Lab (AID 2284051).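 Also: mean network spike duration pooled as area under curve over DIV 5 to 12 recordings.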 The method, boiled down:
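Spontaneous activity was recorded on days 5, 7, 9 and 12 from rat cortical cultures grown on microelectrode arrays and dosed continuously from day 0, with media and compound renewed after the DIV 5 and 9 recordings. Network-spike duration was collapsed by area under the curve.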

Experiment [25] in a line: CCTE_Shafer_MEA_dev_network_spike_duration_std: CCTE's Neural Network Formation Assay for Standard Deviation of Network Spike Duration, Shafer Lab (AID 2284052).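 Also: hits are decreases in network spike duration SD versus DMSO vehicle.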 Summed up:
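Network spike duration variability was collapsed across recordings on days 5, 7, 9 and 12 by trapezoidal area-under-curve and fitted downward against DMSO. Cultures were rat cortical neurons on PEI-coated MEA plates, dosed continuously from plating, refed with compound DIV 5/9.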

A short description of experiment [26]: CCTE_Shafer_MEA_dev_per_network_spike_spike_number_mean: CCTE's Neural Network Formation Assay for Mean Number of Spikes in a Network Spike, Shafer Lab (AID 2284053). The method, boiled down:
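Mean spike count within each network spike, taken in a 0.05 s window at its peak, was recorded on days 5, 7, 9 and 12 and integrated as trapezoidal area under the curve. Rat cortical cultures on MEA plates received continuous compound from day 0, refreshed at medium changes on DIV 5 and 9.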

Experiment [27] is described as follows: CCTE_Shafer_MEA_dev_per_network_spike_spike_percent: CCTE's Neural Network Formation Assay for Percent of Spikes in a Network Spike, Shafer Lab (AID 2284054). The method, boiled down:
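Developing networks of rat cortical neurons are dosed at day 0 and recorded extracellularly four times up to day 12. The endpoint is the area under the curve of percent spikes in network spikes, fitted in the negative direction relative to DMSO.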

Experiment [28] in a line: CCTE_Shafer_MEA_dev_LDH: CCTE's Lactate Dehydrogenase Assay for Cytotoxicity in the Neural Network Formation Assay, Shafer Lab (AID 2284068; active = hit-call score of the fitted dose curve at least 0.9, where 1 is the maximum;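 also: exposure for twelve days from plating with re-dosing on DIV 5 and 9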). The method, boiled down: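 Primary rat cortical neurons were cultured on PEI-coated MEA plates and exposed from plating through day 12, with compound renewed at medium changes on DIV 5 and 9. LDH activity was read spectrophotometrically; loss of signal versus DMSO indicates reduced viability.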

A short description of experiment [29]: CCTE_Shafer_MEA_dev_AB: CCTE's Alamar Blue Assay for Cytotoxicity in the Neural Network Formation Assay, Shafer Lab (AID 2284083; active = hit-call score of the fitted dose curve at least 0.9, where 1 is the maximum;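 also: resazurin reduction fluorescence as viability of cultured neurons; twelve days of exposure from plating with re-dosing on DIV 5 and 9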). Summed up: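 Resazurin fluorescence, relative to DMSO, gauges viability after twelve days of exposure that began at plating of rat cortical neurons (1.5 x 10^5 cells/well, 48-well MEA); treatment renewed with full medium exchange on DIV 5 and 9.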

Experiment [30] is described as follows: CCTE_Shafer_MEA_acute_LDH: CCTE's Lactate Dehydrogenase Assay for Cytotoxicity in the Neural Acute Assay, Shafer Lab (AID 2284086; active = hit-call score of the fitted dose curve at least 0.9, where 1 is the maximum;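 also: active means LDH release rises above DMSO vehicle level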). Summed up:
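Cytotoxicity readout: spectrophotometric LDH activity in supernatant of rat primary cortical neurons, post-plating day 13 or 15, sampled after 40 min compound exposure; signal gain relative to DMSO baseline.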

The nature of experiment [31]: CCTE_Shafer_MEA_dev_mutual_information_norm: CCTE's Neural Network Formation Assay for Mutual Information Normalization, Shafer Lab (AID 2284091). Summed up: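 Exposure of primary rat cortical neurons began at plating and ran to DIV 12, with full media and treatment renewal after DIV 5 and 9 recordings. Mutual information AUC (DIV 5–12) was analysed for loss versus DMSO.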

A short description of experiment [32]: CCTE_Shafer_MEA_dev_correlation_coefficient_mean: CCTE's Neural Network Formation Assay for Mean Correlation Coefficient, Shafer Lab (AID 2284093). Summed up: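 Primary rat cortical neurons on PEI-coated 48-well MEA plates (16 electrodes/well) were exposed from plating day 0 through DIV12, with compound renewed at DIV5 and 9. Pairwise spike correlations were averaged per well; trapezoidal AUC across DIV5, 7, 9, 12.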

Results filed as inconclusive are left out. A structure can be active in one record and inactive in another. Calls of active or inactive are those of the source. The calls were made as follows, unless noted: active = hit-call score of the fitted dose curve at least 0.9, where 1 is the maximum; inactive = score below 0.9.

Take `CC(C)(C)OOC(C)(C)C#CC(C)(C)OOC(C)(C)C`: the outcome in experiment [1] and in experiment [2] was inactive.
On to `[Cl-].[Cl-].[Cl-].[Pr+3]`, for which the result in experiment [1] and in experiment [3] was inactive.
On to `CP(=O)(O)CC[C@H](N)C(=O)O`, for which the compound was called inactive in experiment [4], in experiment [5], in [6], in [7], in experiment [8] and in experiment [9]. Further, the compound was classed as inactive in experiment [10], in [11], in experiment [12], in experiment [13], in experiment [14] and in [15]. In addition, the result in experiment [16], in [17], in [18], in experiment [19], in experiment [20] and in experiment [21] was inactive. The call in experiment [22], in [23], in [24], in experiment [25], in experiment [26] and in experiment [27] was inactive. The compound was classed as inactive in experiment [28], in [29], in [30], in experiment [31] and in experiment [32]. In addition, the AC50 (in general, the concentration giving half of the maximal activity seen) in [14] is 36.5 µM (active).
